The results in this text go back to PubChem BioAssay AID504834 (National Center for Advancing Translational Sciences (NCATS), 2011).

Hit rate of the full screen: of about 320,000 compounds, about 22,000 (6.9%) were called active. A call without a number means that no potency is given here. Not shown: some 27% with an inconclusive outcome. This is one part of a sample in which actives are shown more often than they occur. The call rests on the fitted dose curve; in most records, active means well fitted inhibition curve with a large enough effect; inconclusive means small, poorly fitted or top-dose-only effect, or another doubt; inactive means no such curve, though single readings can be large or run the other way.
Potency means the concentration at half of the fitted maximal effect.

The nature of this test: Primary qHTS for delayed death inhibitors of the malarial parasite plastid, 96 hour incubation. The following applies: P. falciparum luciferase reporter growth; series mostly up to 28.7 µM. The source says: The goal of this screen is to discover new antimalarial compounds that act by inhibiting the development of the apicoplast in the malarial parasite Plasmodium falciparum. The biochemical processes that make this organelle essential for erythrocytic stage parasites are not well understood. However, antibiotics such as azithromycin and tetracycline, which target the apicoplast translational machinery, have a potent antimalarial effect.
We have developed a cell-based assay that measures parasite growth based on the expression of an integrated copy of a firefly luciferase reporter. To detect small molecules that cause this "delayed death" phenotype, erythrocytes infected with the luciferase-expressing parasites were incubated with compounds for either one or two generations, corresponding to 48 and 96 hours, respectively. Compounds that inhibit parasite growth in the second generation, but not the first, should be enriched in antimalarials that target the apicoplast. Growth inhibition is detected by a decrease in luciferase activity.
Assay Provider: David Fidock and Eric Ekland, Columbia University
Keywords: NIH Roadmap, MLPCN, MLI, MLSMR, qHTS, NCGC, qHTS, malaria, luciferase, viability
Four microliters of infected erythrocytes (2% hematocrit, 0.05% parasitemia final concentration) in culture medium were dispensed and the plates incubated for 96 hours at 37 C in 5% CO2. Two microliters of luciferase detection reagent was added and luminescence was detected by a ViewLux (PerkinElmer) reader.
(In general: qHTS replaces the single test concentration by a dilution series.)
For the molecule `COc1ccc([N+](=O)[O-])cc1-c1nc2ccccc2nc1-c1ccccc1`, the Potency entry was “inactive”.
The entry for `O=C(Nc1ccccc1C(=O)N1CCCCC1)c1ccco1` is “inactive”.
The entry for `Cc1ccccc1N1CC(C(=O)Nc2ccc3c(c2)OCO3)CC1=O` (centres undefined) is “inactive”.
The figure for `Clc1ccc2nc3c(c(-c4ccccc4)c2c1)CNCC3` is 13.1 µM (active); for `CCCNC(=O)C(=O)Nc1cc2c3c(c1)CCC(=O)N3CCC2` it is “inactive”; for `CN(C)CCCN1C(=O)CSC1c1ccc([N+](=O)[O-])cc1` (centres undefined) it is “inactive”.
As to `CCOC(=O)c1ccc(NC(=O)c2nc[nH]c2C(=O)NCc2ccccc2)cc1`, the Potency result is “inactive”.
The entry for `CC(NS(=O)(=O)c1ccccc1)c1n[nH]c(=S)n1-c1ccccc1` (centres undefined) is “inactive”.
The entry for `COc1ccccc1CNC(=O)COC(=O)CNS(=O)(=O)c1ccc(NC(C)=O)cc1` is “inactive”; for `COC(=O)CN1C(=O)C(C)(C)Oc2ccc(C(=O)Nc3cccc(OC)c3)cc21` it is “inactive”.
On to `CSc1nsc(SCC(=O)Nc2cc(C(=O)O)ccc2C)n1`, for which the Potency result was “inactive”.
Under `Cc1ccc(CSCC2Nc3ccc(C(=O)N4CCN(c5ccc(F)cc5)CC4)cc3NC2=O)cc1` (centres undefined) stands “inactive”; under `COc1ccccc1C(=O)Nc1ccnn1C1CCN(C(=O)C(C)(C)C)CC1`, “inactive”.
Under `CC(C)(CNCC(O)c1ccccc1)N1CCOCC1` (centres undefined) stands 5.86 µM (active); under `Cc1c(NC(=O)C(C)Oc2cccc(Cl)c2)c(=O)n(-c2ccccc2)n1C` (centres undefined), “inactive”; under `Cc1ccccc1C(OCC(O)CN1CCCCC1CCO)c1ccccc1` (centres undefined), “inactive”.
The figure for `CCn1ccnc1CN(C)C(=O)c1cc(COc2ccc(Cl)cc2OC)on1` is 3.7 µM (active); for `O=C(CN1C(=O)NC2(CCCCCC2)C1=O)NCc1cccs1` it is “inactive”; for `CN(CC(=O)NCCc1ccc(F)cc1)CC(=O)Nc1ccc(F)c(F)c1F` it is “inactive”.
As for `CN(CC(=O)NCc1ccc2c(c1)OCO2)CC(=O)Nc1ccc(F)c(F)c1F`, the Potency result was “inactive”.
The entry for `O=C(OCCN=C1NS(=O)(=O)c2ccccc21)c1cccc([N+](=O)[O-])c1` is “inactive”.
Take `Oc1ccc(-c2cccc(-c3ccc(O)cc3)c2)cc1`: the Potency entry was “inactive”.
Under `COc1cc2c(cc1O)[C@H](Cc1ccc(Oc3cc(C[C@@H]4NCCc5cc(OC)c(O)cc54)ccc3O)cc1)NCC2` stands 0.415 µM (active); under `COc1ccc(CCNC(=O)CCc2ccccc2O)cc1OC`, “inactive”.
As to `COc1ccc(C(=O)N2CCN(c3ccc(C(C)=O)cc3F)CC2)cc1S(=O)(=O)NC1CC1`, the Potency entry is “inactive”.
Under `Cc1ccc(OCC(=O)Nc2nnc(-c3ccco3)s2)cc1` stands “inactive”.
Under `CCOC(=O)c1c(NC(=O)NC(C)(C)C)sc2c1CCN(C)C2` stands 4.15 µM (active); under `Cc1ccc(N=C2SCCCN2C(=O)c2cccc(N3C(=O)CCC3=O)c2)cc1Cl`, “inactive”; under `CC1(NC(=O)CCS(=O)(=O)c2ccc(Cl)cc2)CCS(=O)(=O)C1` (centres undefined), “inactive”.
Under `CCOCCCNC(=O)C1(O)c2cc(Br)ccc2NC(=O)N1c1ccc(C)c(C)c1` (centres undefined) stands “inactive”.
In the case of `CCC(C)NC(=O)C1c2ccccc2C(=O)N1Cc1ccccc1` (centres undefined), the Potency result was “inactive”.
The entry for `O=C(Nc1cccc(Cl)c1)C1CCCN(c2cnccn2)C1` (centres undefined) is “inactive”.
The entry for `CC(=O)Nc1ccc(S(=O)(=O)N(C)c2nc3ccccc3nc2Cl)cc1` is “inactive”; for `CC1(C)CC2CC(C)(CN2c2ncnc3ccc(Br)cc23)C1` (centres undefined) it is 16.5 µM (active).
The entry for `COc1ccc(C(=O)N/N=C(\C)CC(=O)Nc2ccc(Cl)cn2)cc1` is “inactive”.
For `Cc1sc2ncnc(N3CCC(C(=O)Nc4nc5ccc(Cl)cc5s4)CC3)c2c1C`, the Potency result was “inactive”.
As for `CCc1ccc(C(=O)N2CCN(S(=O)(=O)c3sc(C(=O)O)c(C)c3C(=O)O)CC2)cc1`, the Potency entry is “inactive”.
The entry for `CC(=O)NC1C(OCc2ccccc2)OC(COC(C)=O)C(OC(C)=O)C1OC(C)=O` (centres undefined) is “inactive”; for `C=C1CCC(N(O)c2cc(C)on2)C(=C)CCC2C1CC2(C)C` (centres undefined) it is 4.65 µM (active); for `COC(=O)c1ccc2c(C(C)(C)O)c(C(C)(C)O)[nH]c2c1` it is “inactive”.
Under `c1ccc(CSCCc2ccncc2)cc1` stands “inactive”.
As for `O=C(NCCCNC(=O)c1ccccc1Cl)c1cnccn1`, the Potency entry was “inactive”.
In the case of `COc1ccc(SC[C@H](Cc2ccccc2)N2CCN(CCc3ccccc3)CCC2=O)cc1`, the Potency was 4.65 µM (active).
The entry for `COc1cccc(CNC(=O)c2cccnc2Sc2ccc(Cl)cc2)c1` is “inactive”.
The entry for `C/C(=N\NC(=O)c1ccc2ccccc2c1)c1cccnc1` is “inactive”; for `CC1CC(C)CN(c2ccc(S(=O)(=O)N3CCOCC3)cc2)C1` (centres undefined) it is “inactive”; for `CCN1C(=NCCc2cccnc2)N[C@@H](c2ccccc2)C(C(=O)OC)=C1C` it is “inactive”.
The entry for `COc1ccc(CCNC(=O)C2CCCN(S(=O)(=O)c3ccc(OC)cc3)C2)cc1` (centres undefined) is “inactive”.
Take `COc1cccc(NC(=O)C(Sc2nc3ccccc3c(=O)n2CC(C)C)c2ccccc2)c1` (centres undefined): the Potency is 2.62 µM (active).
Under `Cc1ccc(NC(=O)Nc2nnc(-c3ccncc3)s2)cc1` stands 9.28 µM (active); under `CC(C)CC(O)C1CCN(C(=O)CCc2nnc(-c3ccc4c(c3)OCO4)o2)CC1` (centres undefined), “inactive”.
Turning to `CCc1noc(C)c1C(=O)NNC(=O)c1ccc(F)cc1`, the Potency result is “inactive”.
The figure for `O=C(Cc1ccc(S(=O)(=O)N2CCOCC2)s1)N1CCN(c2ccc(C(F)(F)F)cc2[N+](=O)[O-])CC1` is 11.7 µM (active); for `CC(Sc1nn(-c2ccc(Cl)cc2)c(=S)s1)C(=O)NCC1CCCO1` (centres undefined) it is “inactive”; for `O=C(COC(=O)c1ccccc1)c1ccc2c(c1)OCCO2` it is “inactive”.
As for `COc1ccc(OC)c(NC(=O)c2ccc3c(c2)CCN3S(C)(=O)=O)c1`, the Potency result was “inactive”.
The figure for `Cc1nn(Cc2ccccc2Cl)c(Cl)c1C(=O)OC(C(=O)NC(N)=O)C(C)C` (centres undefined) is 13.1 µM (active).
Under `CCN(CCO)C(=S)Nc1cc(C(=O)OC)ccc1C(=O)OC` stands “inactive”; under `CCn1c(SC(C)C(=O)Nc2ccc(N3CCOCC3)cc2)nnc1-c1ccco1` (centres undefined), “inactive”.
Under `CCOC(=O)c1c(C)[nH]c2c1-c1ccccc1C(=O)C2=O` stands 1.47 µM (active).
Turning to `Cc1c(NC(=O)c2cc(-c3ccc(Br)cc3)on2)c(=O)n(-c2ccccc2)n1C`, the Potency result is “inactive”.
Under `CC(C)(C)C(=O)Nc1c(Br)c(C2CC2)nn1-c1ccccc1` stands “inactive”; under `CC(=O)Nc1ccc(NC(=O)[C@@H](NC(=O)c2cccc(C)c2)C(C)C)cc1`, “inactive”.
Under `COc1ccc(CNC(=O)c2cc(=O)c3c(C)cc(C)cc3o2)cc1` stands “inactive”; under `CCCCNC(=O)N(O)C1N(/N=C/c2ccccc2O)C(=S)SC1(C)C` (centres undefined), 3.29 µM (active); under `O=C(O)c1cc(S(=O)(=O)N(Cc2ccccc2)c2cccc(C(F)(F)F)c2)ccc1Cl`, “inactive”.
For the molecule `O=C(NCc1ccncc1)C(=O)NCc1ccco1`, the Potency result is “inactive”.
The figure for `c1ccc(C2=Nc3cccc4cccc(c34)N2)cc1` is 11.7 µM (active); for `Cc1ccccc1C(=O)Nc1ccccc1NC(=O)c1ccccc1C` it is “inactive”.
The entry for `CCCCN(CC)CCNC(=O)CCNC(=O)Cn1ccc2ccccc2c1=O` is “inactive”; for `COc1ccc(NC(=O)COC(=O)c2n[nH]c3ccccc23)c(OC)c1` it is “inactive”; for `Fc1ccccc1/C=C1\CCCC2=C1Nc1ncnn1C2c1ccccc1F` (centres undefined) it is 1.04 µM (active).
Under `Cc1cccc(N2CCN(c3ccc(C(N)=O)cc3[N+](=O)[O-])CC2)c1C` stands “inactive”; under `Cc1nc(Cl)cc(N/N=C/c2ccccc2)n1`, “inactive”; under `Cc1ccc(S(=O)(=O)N2CCC(C(=O)N[C@@H](C)C(=O)NCc3ccco3)CC2)cc1`, “inactive”.
With `CCn1c(-c2ccncc2)n[nH]c1=S`, the Potency result is “inactive”.
Regarding `COc1ccc(C(CNC(=O)c2ccc(NS(=O)(=O)c3ccc(F)c(C)c3)cc2)N(C)C)cc1` (centres undefined), the Potency result was “inactive”.
Under `Cc1nn2c(NCCN(C)C)c3c(nc2c1-c1ccccc1)CCC3` stands 11.7 µM (active).
Under `Cc1occc1-c1nnc(SCC(=O)NC2CCCCC2)o1` stands “inactive”.
The entry for `Cc1ccc(NC(=O)CSc2nc(CSc3ccc(C)cc3)cc(=O)[nH]2)cc1` is “inactive”; for `Cc1ccc(C(=O)N2CC(=O)Nc3ccccc32)o1` it is “inactive”.
As for `CCCOc1ccc(NC(=O)CC2C(=O)N(C)C(=S)N2Cc2ccc3c(c2)OCO3)cc1` (centres undefined), the Potency is 0.329 µM (active).
Under `Cc1ccc(S(=O)(=O)N(CC(=O)Nc2cccc([N+](=O)[O-])c2)Cc2ccc(Cl)cc2)cc1` stands “inactive”; under `COc1ccc(NC(=O)CC2C(=O)NC3CCCCC3N2C(=O)c2ccc(F)cc2)cc1` (centres undefined), “inactive”.
The entry for `Oc1c(Cl)cc(Cl)cc1/C=N/c1ncn[nH]1` is “inactive”; for `O=[N+]([O-])c1ccccc1/C=C/CN1CCCC(CO)C1` (centres undefined) it is “inactive”; for `O=S(=O)(c1ccc(Cl)cc1)c1nc(-c2ccccc2F)oc1NCCN1CCOCC1` it is “inactive”.
The entry for `CN(C)C(=O)COC(=O)c1cccc(S(=O)(=O)N2CC3(C)CC2CC(C)(C)C3)c1` (centres undefined) is “inactive”; for `Cc1ccc(C(=O)OCC(=O)NCc2cc(C)c(O)c(C)c2)cc1S(=O)(=O)N1CCCCC1` it is 14.7 µM (active); for `Cc1cc(C)cc(C(=O)NCCN2CCOCC2)c1` it is “inactive”.
Regarding `O=C(COC(=O)c1cccs1)Nc1ccccc1Cl`, the Potency entry is “inactive”.
Under `CN1C2CCC1CC(NC(=O)c1ccc([N+](=O)[O-])cc1)C2` (centres undefined) stands “inactive”; under `COCC1CCN(C(=O)c2ccc3oc(Cc4ccccc4)nc3c2)C1` (centres undefined), “inactive”; under `CN(C(=O)COC(=O)CNC(=O)C12CC3CC(CC(C3)C1)C2)c1ccccc1`, “inactive”.
Under `Cn1c(=NC(=O)c2cnccn2)sc2ccccc21` stands 11.7 µM (active); under `C=CCN1C(=O)C2(OCCCO2)c2cccc(Cl)c21`, “inactive”.
Under `CC(C)c1ccc(S(=O)(=O)N2CCC3(CC2)OCCO3)cc1` stands “inactive”; under `CCCCn1c(N)c(N(CCC(C)C)C(=O)c2ccc([N+](=O)[O-])o2)c(=O)[nH]c1=O`, “inactive”; under `COc1cc2ccccc2cc1C(=O)Nc1ccc(N2CCOCC2)cc1`, “inactive”.
`COc1ccc(CNC(=O)[C@H](Cc2c[nH]c3ccccc23)NC(C)=O)cc1OC`: the Potency result is “inactive”.
The entry for `CCOc1ccc(CNC(=O)CCC(=O)N2CCSc3ccccc32)cc1` is “inactive”; for `CC(C)c1cc(C(=O)N/N=C/C(Br)=C/c2ccccc2)n[nH]1` it is 3.29 µM (active).
As for `CCN(CC(=O)Nc1c(F)cccc1F)C(=O)c1ccc(S(=O)(=O)N2CCCCC2)cc1`, the Potency result was “inactive”.
Under `CN1C(C(=O)NCC2CC2)CC2Cn3c(nc4ccccc43)C21` (centres undefined) stands “inactive”.
Under `Cc1oc2c(c1C(=O)N1CCOCC1)C(=O)c1ccccc1C2=O` stands 0.828 µM (active).
In the case of `CCOC(=O)c1cn[nH]c1NC(=S)Nc1ccccc1`, the Potency result was “inactive”.
Under `COc1ccc2[nH]c(C)c(CCN(Cc3cccs3)C(=S)Nc3ccccc3OC)c2c1` stands 13.1 µM (active); under `O=C(CCC1CCN(C(=O)c2cccc(Cl)c2F)CC1)Nc1ccccc1`, “inactive”.
As for `COc1cccc(NC(=O)CN(C)C(=O)/C=C/c2cn(-c3ccccc3)nc2-c2cccs2)c1`, the Potency result was “inactive”.
